# Only some compounds are listed: those with a hit (about 4.1% of all), similar ones and a draw of the others.
# hgDAF-12 ag = H. glycines DAF-12 receptor agonists, primary screen, cell-based, luminescence, HEK293, GAL4 fusion, UAS-luciferase; Nuclear hormone receptor DAF-12 (Heterodera glycines), GAL4 fusion; HEK293 GAL4-hgDAF12 UAS-luciferase reporter, agonist luminescence; normalized to butyrate control; AID 687014, 2013; activation, % at 6.8 µM; hit rate 1.8% among 370,000;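 active means activation above a cutoff set at the mean of all screened compounds plus 3 SD, cut at about 10% in these data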;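 further: 0% = DMSO wells and 100% = sodium butyrate wells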
# hcDAF-12 act = H. contortus DAF-12 nuclear receptor activators, primary screen, cell-based, luminescence, HEK293, lit1-tk-luc reporter; HEK293 hcDAF-12 lit1-tk-luc reporter; 0% DMSO, 100% Δ7-dafachronic acid; activation, % at 6.8 µM; hit rate 1.4% among 370,000; AID 652067, 2013;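 active means activation above the mean of all tested compounds plus 3 SD, cut at about 5.5% in these data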;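 further: 100% = response to 3 µM Δ7-dafachronic acid high control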
# DAX1 inh-1 = DAX1 (NR0B1) inhibitors, primary screen, cell-based, HEK293, Gal4-DAX1, luciferase luminescence; Nuclear receptor subfamily 0 group B member 1 (Homo sapiens), P51843; HEK293 Gal4-DAX1 luciferase reporter; inhibition, % at 6.75 µM; hit rate 0.99% among 340,000;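 active means inhibition above the mean over all tested compounds plus 3 SD, cut at about 4.2% in these data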;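 further: 0% = DAX1-transfected cells with DMSO and 100% = empty-vector control cells with DMSO; inhibition shows as a rise in luminescence from relieved DAX1 repression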
# Target sequence (P51843 207-470 limits assumed): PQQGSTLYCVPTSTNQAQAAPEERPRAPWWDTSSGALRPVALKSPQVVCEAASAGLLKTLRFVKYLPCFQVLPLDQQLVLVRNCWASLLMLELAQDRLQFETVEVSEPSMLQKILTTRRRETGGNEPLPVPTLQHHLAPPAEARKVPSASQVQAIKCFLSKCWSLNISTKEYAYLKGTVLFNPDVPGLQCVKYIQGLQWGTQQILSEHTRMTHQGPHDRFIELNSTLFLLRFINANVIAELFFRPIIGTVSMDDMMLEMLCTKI
# ssDAF-12 act = S. stercoralis DAF-12 nuclear receptor activators, primary screen, cell-based, luminescence, HEK293, GRIP1 co-expression, lit1-tk-luc; Nuclear hormone receptor DAF-12 (Strongyloides stercoralis); HEK293 ssDAF-12/GRIP1 lit1-tk-luc reporter; % of 3 µM dafachronic acid response; activation, % at 6.8 µM; hit rate 1% among 370,000; AID 652126, 2013;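 active means activation above the mean over all tested compounds plus 3 SD, cut at about 0.9% in these data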;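 further: 0% = DMSO-only wells and 100% = 3 µM delta7-dafachronic acid wells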
# DAX1 inh-2 = DAX1 (NR0B1) inhibitors on StAR promoter, primary screen, cell-based, luminescence, SF-1 (NR5A1), full-length DAX-1; inhibition, % at 6.8 µM; HEK293T StAR-luciferase reporter, SF-1/DAX-1 repression relief; hit rate 1.1% among 370,000;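 active means inhibition above the mean over all tested compounds plus 3 SD, cut at about 3.6% in these data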;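 further: 0% = DAX-1 cells with DMSO and 100% = cells lacking DAX-1 with DMSO; higher inhibition means more luminescence from relief of DAX-1 repression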
# An asterisk follows results filed as active; . = no result given.
SMILES,hgDAF-12 ag,hcDAF-12 act,DAX1 inh-1,ssDAF-12 act,DAX1 inh-2
COC(=O)Cc1nnn2c1[C@@H](C)[C@@H](c1ccccc1Br)O[C@@H](C)C2,1,-1,.,-1,-1
COc1cccc(CC(=O)OCC(=O)Nc2c(C)nn(-c3ccccc3)c2C)c1,7,-1,7.0*,-1,0
COCCNC(=O)c1cc2c(s1)-c1ccc(Cl)cc1SC2,13*,1,5.0*,1,2
COc1ccc(S[C@]2(C(=O)N3CCOCC3)CC(=O)N(C(=O)/C=C/c3ccccc3)[C@@H]2c2ccc(OC)cc2)cc1,2,-3,.,-1,-3
CN(C)C(=O)C[C@H]1CC[C@H]2[C@H](COc3ccc(NC(=O)C4CC4)cc3C(=O)N2C)O1,1,-3,.,-1,-1
c1ccc(-c2noc(-c3ccncc3)n2)nc1,8,3,1,-1,3.8*
O=C(NCC1CC1)c1ccc2c3n(nc2c1)-c1ccc(Cl)cc1CO3,12*,2,0,-1,1
O=C(Nc1nc(-c2ccc(F)cc2)cs1)C1CCN(C(=O)c2ccc(F)cc2)CC1,-8,-4,-4,-2,-8
O=C(N/N=C/c1cccnc1)c1ccc2c(c1)OCCO2,11*,2,1,-1,1
O=C(N/N=C/C=C\c1ccco1)c1cccs1,7,1,.,1.3*,0
CC(C)Cn1c(=O)c2ccccc2n2c(CCC(=O)NCC3CCCO3)nnc12 (stereo unspecified),-1,1,0,-1,-1
COc1ccc(CCNC(=O)CSc2nnc3ccccn23)cc1,6,-2,-1,-1,0
Cc1ccc(C(=O)Nc2ccc3nc(C)sc3c2)s1,10,3,2,0,3
C/C(=N\NC1=N[C@H]2CS(=O)(=O)C[C@H]2S1)c1ccccc1,-1,3,.,0,0
O=C(N/N=C/c1ccc[nH]1)c1ccc2c(c1)OCO2,11*,1,0,-1,0
COc1ccc2c(c1)NC(=O)CC(c1ccccc1)=N2,6,-1,1,-2,0
Nc1c(-c2ccc(Cl)cc2)cnc2c(-c3ccc(F)cc3)cnn12,13*,5,5.0*,1,2
CS(=O)(=O)Nc1ccc(C(=O)NCCc2ccccc2)cc1,11*,3,2,0,1
O=C(O)/C=C\C(=O)Nc1ccccc1C#Cc1ccccc1,10*,1,2,-1,1
CCOC(=O)COc1ncn(-c2ccccc2)n1,-1,0,0,-1,0
CCOC1=C2CN(S(=O)(=O)c3ccc(C)cc3)[C@H](c3ccccc3)C[C@H]2[C@H]2C(=O)N(c3ccccc3)C(=O)[C@H]2C1,-1,0,.,-1,4.0*
CS(=O)(=O)Nc1ccc(C(=O)Nc2ccc3ccccc3c2)cc1,11*,4,2,1.3*,2
CC(C)(C)c1ccc(C(=O)CC(=O)c2cc(Cl)ccc2O)cc1,6,1,0,-1,0
O=C(N/N=C/c1ccc(-c2ccccc2C(=O)O)o1)c1cccs1,12*,1,1,0,1
CSc1cccc(NC(=S)N(CCC(C)C)C(C)c2ccncc2)c1 (stereo unspecified),3,0,4.7*,-1,0
Cc1ccc(C(=O)NCc2ccccc2F)cc1S(=O)(=O)N1CCCC1,0,-2,1,-1,0
COc1ccc(CN(C)C(=O)Cc2c[nH]c3ccccc23)cc1,1,6.1*,-1,1,-1
